# This is part of a sample that, as a whole, favours compounds with a hit. Of some 83,000 tested, about 20% had one in any assay.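 Single-dose data. Exposure time 48 hours. Values below 10 considered active.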 The source made the active and inactive calls.
# System: BT-549 breast
# Test: NCI-60 one-dose screen, 48 h (100 = growth as untreated, 0 = no growth, -100 = all killed)
# Settings: 10 µM unless noted
# Protocol: Growth inhibition of the BT-549 human tumor cell line is measured as a screen for anti-cancer activity. Cells are grown in 96 well plates and exposed to the test compound for 48 hours. Compounds are tested at a single concentration, which is 10^-5 M for most compounds. The reported endpoint is percent growth (GI% or GIPRCNT), where numbers from 0 - 100% represent growth inhibition, and numbers from -100% - 0 represent cell death. For example, a value of 40 represents 60% growth inhibition. A value of 0 means no net growth occurred over the course of the experiment. A value of -40 indicates 40% of cells at the beginning of the experiment died by the end of the experiment. A value of -100 means all cells are dead at the end of the experiment.
# NCI-60 Human Tumor Cell Lines Screen was performed using the standard one-dose NCI protocol, which is described in more detail at https://dtp.cancer.gov/discovery_development/nci-60/default.htm.
# Compounds with GIPRCNT values below 10 were considered active. Activity score was based on GIPRCNT using the following formula: […]
# Score is 0 for GIPRCNT values of 100 or above, 50 for GIPRCNT values of 0, and 100 for GIPRCNT values of -100.
row,SMILES,growth
1,COc1ccc(C(=O)N2NC(=O)/C(=C/c3ccc(F)cc3)N=C2c2ccccc2)cc1,83% (inactive)
2,CCN1CCN(CC(=O)N2c3cccc4cccc(c34)N(C(=O)CN3CCN(CC)CC3)C2c2cn(-c3ccccc3)nc2-c2cccc([N+](=O)[O-])c2)CC1,80.7% (inactive)
3,Cc1ccc(Cc2c(C=O)nc(N)[nH]c2=O)c2ccccc12,87.9% (inactive)
4,COc1ccc(Nc2[nH]n3c(=O)cc(C)nc3c2C(N)=O)c(OC)c1,95.3% (inactive)
5,C=C1C(=O)O[C@H]2[C@H]1CC/C(Cn1cc(CNC(=O)c3cc4ccccc4[nH]3)nn1)=C\CC[C@@]1(C)O[C@@H]21,87.9% (inactive)
6,COc1cc(C2CC(c3ccc4c(c3)OCO4)=NN2C(C)=O)cc(OC)c1OC (stereo not given),60.7% (inactive)
7,Cc1nn(-c2ccc([N+](=O)[O-])cc2)c2ncnc(NCCc3ccccc3)c12,114% (inactive)
8,O=C(/C=C/c1c[nH]c2ccccc12)c1ccc(O)c(CN2CCN(c3ccc(F)cc3)CC2)c1,99.2% (inactive)
9,FC(F)(F)c1cccc(-c2cn3c(ccc4ccccc43)n2)c1,91.1% (inactive)
10,O=C(Nc1ccncc1)C(=O)c1cn(S(=O)(=O)c2ccc(Cl)cc2)c2ccccc12,39.2% (inactive)
11,COc1cc(/C=C/C(=O)c2ccc(Nc3ncnc4cc(OC)c(OC)cc34)cc2)cc(OC)c1,105% (inactive)
12,Cc1nc2c3c(ncn2n1)Oc1c(c(=O)[nH]c2ccccc12)C3c1ccc(Cl)cc1 (stereo not given),-52.7% (active)
13,Cc1cc(N/N=C/c2nc(-c3ccc(Br)cc3)oc2C)c2cc(Br)ccc2n1,93.1% (inactive)
14,CSc1nc2c(c(=O)[nH]1)C(c1ccc(C)cc1)C=C(C(=O)O)N2 (stereo not given),93.6% (inactive)
15,NC(N)=Nc1nc2ccccc2o1,89.9% (inactive)
16,CC(C)(C)OC(=O)NC(CSCc1ccccc1)C(=O)ON1C(=O)CCC1=O (stereo not given),117% (inactive)
17,COC(=O)c1nc(-c2ccccc2)oc1S(=O)(=O)N1CCN(c2cccc(Cl)c2)CC1,71% (inactive)
18,O=c1ccn(-c2ncnc3nc[nH]c23)cc1,98.9% (inactive)
19,O=[N+]([O-])c1cnc(Sc2ccncn2)s1,103% (inactive)
20,COc1cc(/C=C/C(=O)c2cccc(-n3cc(-c4cc(OC)c(OC)c(OC)c4)[nH]c3=O)c2)cc(OC)c1OC,-2.07% (active)

row,SMILES,growth
1,Cc1nc2cncc(C#Cc3cncc(C(=O)Nc4ccc(CN5CCN(C)CC5)c(C(F)(F)F)c4)c3)c2nc1C,37.6% (inactive)
2,COc1cc(-c2nn(-c3cccc(NC(=O)c4ccc(Cl)c(C(F)(F)F)c4)c3)cc2-c2ccncc2)ccc1Cl,49.7% (inactive)
3,COc1cc(-c2nn(-c3cccc(NC(=O)Nc4ccc(Cl)c(Cl)c4)c3)cc2-c2ccncc2)ccc1Cl,6.23% (active)
4,C/C=C/C1=CN2C(=O)c3cc(OC4OC(C)C(NC)C(C)(O)C4O)c(C)cc3N=C[C@@H]2C1 (stereo not given in full),-41.2% (active)
5,CC(C)(C)c1[nH]nc2c1C(c1cc3ccccc3[nH]c1=O)Nc1cc(C(=O)Nc3ccc(Cl)cc3)ccc1N2 (stereo not given),63.9% (inactive)
6,CN1CCN(Cc2ccc(NC(=O)c3cncc(C#Cc4cnc(N)c5cnccc45)c3)cc2C(F)(F)F)CC1,27.4% (inactive)
7,C=C[C@@H]1C[C@@H]2Cc3cc(Cl)ccc3N1O2,105% (inactive)
8,CN(CCCCCl)P(=O)(OCc1ccc([N+](=O)[O-])o1)C(F)(F)C[C@H](NC(=O)CNC(=O)c1ccc(N=[N+]=[N-])cc1)C(=O)NCCc1ccc(O)cc1 (stereo not given in full),79% (inactive)
9,O=C(NS(=O)(=O)c1ccccc1)n1cc(-c2ccncc2)c(-c2ccc(Cl)c(O)c2)n1,104% (inactive)
10,Cc1nc2ncccc2nc1Nc1ccc(S(=O)(=O)Nc2cncs2)cc1,83% (inactive)
11,CN1CCN(Cc2ccc(NC(=O)c3cncc(C#Cc4cnc(N)c5ccncc45)c3)cc2C(F)(F)F)CC1,49.2% (inactive)
12,CC(C)c1ccc2occ(C=C3C(=O)NC(=O)NC3=O)c(=O)c2c1,92.4% (inactive)
13,O=c1[nH]c2ccc(Br)cc2c2c1C(c1ccc(Cl)cc1)c1c(ncn3nc(-c4ccco4)nc13)O2 (stereo not given),76.9% (inactive)
14,COc1cc(Nc2nc(N[C@H]3CCCC[C@@H]3N)nc3cc[nH]c(=O)c23)cc(OC)c1,-27% (active)
15,COc1cc2c(=O)n(C3CCCCCC3)c3c4cc[nH]c4ncc3c2cc1OC,52.3% (inactive)
16,CC(=O)Nc1ccc(/C=C/C(=O)c2ccccc2)cc1,86.2% (inactive)
17,O=C1CS/C(=N\Nc2cc(=O)[nH]c3ccccc23)N1c1ccccc1,95.3% (inactive)
18,O=C(Nc1ccncc1)C(=O)c1cn(S(=O)(=O)c2ccc(Oc3ccccc3)cc2)c2ccccc12,94.9% (inactive)
19,COc1ccc(-n2c(=O)sc3c(Cl)nc(C)nc32)c(OC)c1,91.6% (inactive)
20,O=C1NC(=C(Cl)Cl)/C(=N/S(=O)(=O)N2CCC(C3(C(F)(F)F)N=N3)CC2)N1,99.4% (inactive)
